# Measured values as given in PubChem BioAssay (Tox21).
# Results filed as inconclusive are left out. Entries that show only a call come without a potency. Some structures have more than one record in an assay (separate samples or runs), and their calls can disagree. Calls of active or inactive are those of the source. Unless noted, calls follow the shape of the dose curve; as a rule, active = well fitted curve in the direction sought with a large enough effect in the repeat runs; inconclusive = weak or mixed curves; inactive = no such curve, though single readings can be large; an effect the other way counts as inactive or inconclusive.
# Tests used:
# [1] = qHTS assay to identify small molecule agonists of the hypoxia (HIF-1) signaling pathway - cell viability counter screen (AID 1224844; calls by dose curve; also: nearly all actives have a fitted effect of over 50% in size; also: potency is read from the fitted curve at half-maximal effect)
# Method in brief: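 HRE-bla ME-180 cells in medium with 0.5% dialyzed FBS were preincubated 5 hrs at 37C, exposed to compounds for 17 hrs, then viability was read as CellTiter-Glo luminescence after 30 min at room temperature, in the reporter wells.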
# [2] = qHTS assay to identify small molecule agonists of H2AX (AID 1224845; active = well fitted activation curve with a large enough effect in the signal ratio in the repeat runs, not every such curve was filed as active; the % refers to the signal ratio)
# Method in brief: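 Wild-type CHO-K1 cells, plated overnight, exposed 3hr at 37C to 15 concentrations (0.76% DMSO final). Lysed, then HTRF anti-pH2AX (S139) cryptate and anti-H2AX-d2 antibodies, 24 hr room temperature; 665/620 nm emission read.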
# [3] = qHTS assay to identify small molecule agonists of the hypoxia (HIF-1) signaling pathway (AID 1224846; active = well fitted activation curve with a large enough effect in the signal ratio in the repeat runs, not every such curve was filed as active; the % refers to the signal ratio)
# Method in brief: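 HRE-bla ME-180 cells (beta-lactamase reporter under hypoxia response element) were plated at 2,000 cells/well in medium with 0.5% dialyzed FBS, rested 5 hrs, then given compounds in DMSO for 17 hrs at 37C, 5% CO2. Reporter induction was read with CCF4-AM FRET substrate.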
# [4] = qHTS assay to identify small molecule agonists of H2AX - cell viability counter screen (AID 1224847; calls by dose curve; also: nearly all actives have a fitted effect of over 30% in size; also: potency is read from the fitted curve at half-maximal effect)
# Method in brief: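 For this counter screen, overnight-attached CHO-K1 cells received test compounds (15 concentrations, 0.76% DMSO final); 3 hr later at 37C, CellTiter-Glo reagent was added and luminescence recorded after 30 min at room temperature.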
# [5] = qHTS RealTime-Glo MT Cell Viability Assay in HepG2 cells - 24 hour (AID 1224867); also: nearly all actives have a fitted effect of over 50% in size; also: potency is read from the fitted curve at half-maximal effect
# Method in brief: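 Viability was tracked continuously by NanoLuc luminescence from prosubstrate reduced by living HepG2 cells, at successive time points over 40 h of compound exposure. Cells with reagent were preincubated 5 h at 37 °C before compound addition.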
# [6] = qHTS RealTime-Glo MT Cell Viability Assay in HEK293 cells - 32 hour (AID 1224868); also: nearly all actives have a fitted effect of over 50% in size; also: potency is read from the fitted curve at half-maximal effect
# Method in brief: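 Viability tracked continuously by luminescence as live cells reduce a prosubstrate for NanoLuc; HEK293 cells preincubated 5 h, compound-treated at 37 C, and read at 0, 8, 16, 24, 32 and 40 h.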
# [7] = A CellTox Green Cytotoxicity Assay to monitor cytotoxicity in HEK293 cells - 0 hour (AID 1224869); also: nearly all actives have a fitted effect of over 50% in size
# Method in brief: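 HEK293 cells premixed with CellTox Green dye were seeded at 600 cells/well and left 5 h at 37 C/5% CO2 before pin transfer of 23 nL compound in DMSO. Fluorescence from dye bound to dead-cell DNA was read during 40 h treatment.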
# [8] = qHTS assay to identify small molecule agonists of the estrogen related receptor (ERR) signaling pathway from Tox21 library (AID 1224849; calls by dose curve; also: nearly all actives have a fitted effect of over 15% in size); conditions: ERR reporter cell line, ONE-Glo luciferase, 18 h; at 92.4 µM (top of the series) unless noted
# Method in brief: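 ERR reporter cell line (NTP) seeded, rested 6 h at 37 C/5% CO2, then pinned with Tox21 compounds in DMSO. After 18 h at 37 C, ONE-Glo luciferase luminescence was read following 30 min at room temperature.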
# [9] = qHTS assay to identify small molecule antagonists of the estrogen related receptor (ERR) signaling pathway from Tox21 library (AID 1224848); also: nearly all actives have a fitted effect of over 50% in size; also: potency is read from the fitted curve at half-maximal effect
# Method in brief: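 Luminescent reporter read-out (ONE-Glo) from NTP's ERR cell line after 18 h treatment at 37 C with DMSO-dissolved Tox21 compounds; cells pre-plated 6 h beforehand at 2,000 per well.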
Compound,Potency [1],Potency [2],outcome [3],Potency [4],Potency [5],Potency [6],Potency [7],"activity change, positive = activation [8]",Potency [9]
ClCCCCBr,inactive,inactive,inactive,inactive,inactive,inactive,inactive,,
CCCN(CCC)c1c([N+](=O)[O-])cc(S(C)(=O)=O)cc1[N+](=O)[O-],inactive,inactive,inactive,inactive,inactive,13.8 µM (active),inactive,-24.5% (inactive),
CCCCOC(=O)c1ccccc1C(=O)OCc1ccccc1,inactive,inactive,inactive,inactive,inactive,,inactive,3.01% (inactive),inactive
CC(Cl)C(C)Cl (stereo not drawn),inactive,inactive,inactive,inactive,inactive,inactive,inactive,0.315% (inactive),inactive
O=C1CN=C(c2ccccc2)c2cc(Cl)ccc2N1CC1CC1,inactive,inactive,inactive,94.2 µM (active),inactive,,inactive,-41.3% (inactive),51 µM (active)
O=C(NC(=O)c1c(F)cccc1F)Nc1cc(Cl)c(Oc2ncc(C(F)(F)F)cc2Cl)c(Cl)c1,inactive,inactive,inactive,inactive,,,inactive,,
CO/C=C(/C(=O)OC)c1ccccc1COc1cccc(C(F)(F)F)n1,inactive,inactive,inactive,17.9 µM (active),inactive,19.5 µM (active),inactive,-45% (inactive),0.485 µM (active)
O=C1NCN(c2ccccc2)C12CCN(CCCOc1ccc(F)cc1)CC2,inactive,inactive,inactive,inactive,,,inactive,-8.92% [at 42.5 µM] (inactive),inactive
O=Cc1ccc(Cl)cc1Cl,inactive,inactive,inactive,inactive,inactive,inactive,inactive,-10.7% (inactive),inactive
CN1[C@@H]2CC[C@H]1CC(OC(=O)c1cc(Cl)cc(Cl)c1)C2 (stereo partly drawn),inactive,inactive,inactive,inactive,,,inactive,,
[O-][Cl+]O,inactive,inactive,inactive,inactive,inactive,inactive,inactive,8.47% (inactive),inactive
C#CCOC(C(=O)OCCN(C)C)(c1ccccc1)c1ccccc1,inactive,inactive,inactive,inactive,inactive,inactive,inactive,,
Cc1ccccc1CCl,inactive,inactive,inactive,inactive,inactive,inactive,inactive,7.48% (inactive),inactive
O=C(OC1CCCCC1)c1ccccc1C(=O)OC1CCCCC1,inactive,inactive,inactive,106 µM (active),inactive,inactive,inactive,,
Cc1c(F)c(F)c(COC(=O)C2C(/C=C(\Cl)C(F)(F)F)C2(C)C)c(F)c1F (stereo not drawn),,inactive,inactive,,inactive,inactive,inactive,,
CC(c1ccc(O)cc1)(c1ccc(O)cc1)c1ccc(O)cc1,inactive,,,,inactive,54.9 µM (active),inactive,-42.4% (inactive),54.5 µM (active)
COc1nn(CSP(=S)(OC)OC)c(=O)s1,,,inactive,,inactive,inactive,inactive,,
IC(I)=C(I)I,11 µM (active),,,31.8 µM (active),0.549 µM (active),6.92 µM (active),inactive,-75.2% (inactive),19.3 µM (active)
O=S1(=O)OC(c2cc(Br)c(O)c(Br)c2)(c2cc(Br)c(O)c(Br)c2)c2ccccc21,6.34 µM (active),,inactive,8.23 µM (active),inactive,inactive,inactive,,
CN(C)c1ccc(N(C)C)cc1,inactive,,inactive,,inactive,,inactive,,
CCOP(=S)(OCC)Oc1nc(Cl)c(Cl)cc1Cl,inactive,,inactive,56.8 µM (active),inactive,21.9 µM (active) and inactive,inactive,,
Nc1ccc(N=Nc2ccc(-c3ccc(N=Nc4c(S(=O)(=O)O)cc5cc(S(=O)(=O)O)c(N=Nc6ccccc6)c(O)c5c4N)cc3)cc2)c(N)c1,inactive,,inactive,11.5 µM (active),inactive,inactive,inactive,,
O=C(Nc1ccccc1)Nc1ccnc(Cl)c1,inactive,inactive,,,inactive,19.5 µM (active),inactive,-55.6% (inactive),24.3 µM (active)
